Screens from PubChem BioAssay.
PDI turbidity – blocks human protein disulfide isomerase activity; P07237; PDI insulin aggregation turbidity, A650, 90 min; inhibition, % at 10 µM; actives 0.052% (n = 350,000);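 active = mean inhibition across replicates of 30% or more, whatever share of single replicates reach that level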
PglD inh – blocks C. jejuni PglD acetyltransferase activity. actives 0.098% (n = 360,000). purified PglD enzyme, DTNB colorimetric CoA detection. inhibition, % at 12.5 µM. AID 602405; in the data active = inhibition above about 16%, passing the limit was not always enough
ALR H2O2 inh – human ALR oxidase inhibition via reduced H2O2; purified ALR, DTT oxidation, H2O2 HRP-luminol luminescence; P55789; actives 3.8% (n = 290,000); AID 485317; inhibition, % (concentration not given with the values);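 active = mean replicate inhibition above about 79%, with every replicate also reaching it, limit read from the data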
Target sequence (P55789 whole entry, looked up): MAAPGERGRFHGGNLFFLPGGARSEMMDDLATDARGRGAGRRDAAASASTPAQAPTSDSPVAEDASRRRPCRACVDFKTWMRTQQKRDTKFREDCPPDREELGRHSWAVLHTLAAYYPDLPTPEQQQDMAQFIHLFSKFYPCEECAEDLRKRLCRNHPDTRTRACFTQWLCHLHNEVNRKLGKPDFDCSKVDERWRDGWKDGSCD
ARNT TACC3 PPI – disrupts binding between human ARNT and TACC3 | Q9Y6A5 | actives 0.66% (n = 390,000) | AlphaScreen His-ARNT PAS-B/GST-TACC3 binding, luminescence; TACC3 fragment carries E629A point mutation | inhibition, % at 9.99 µM | AID 623870;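 active = mean inhibition of replicates at least 50% and at least half of replicates each reaching 50%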;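 note: 0% = complete ARNT plus TACC3 wells and 100% = ARNT alone without TACC3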
ERp5 inh – inhibitors of human ERp5; inhibition, % at 9.99 µM; actives 0.05% (n = 350,000); AID 651711; Q15084; ERp5 insulin aggregation, absorbance 650 nm, 90 min;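 active = mean replicate inhibition above about 25%, with every replicate also reaching it, limit read from the data, passing the limit was not always enough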
NRP1-CendR mod – alters CendR peptide binding to human NRP-1 | O14786 | FAM-RPARPAR peptide binding to NRP-1, fluorescence polarization | inhibition, % at 25 µM | AID 602438 | actives 0.85% (n = 360,000);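 active = inhibition or corrected inhibition above about 18%, plus a signal ratio from 0.5 to 1.5, limit read from the data, passing the limit was not always enough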
An asterisk follows results filed as active. Shown is part of a subset that was picked to be rich in hits.

Screening O=C(c1ccccc1)N1CC(=O)N2[C@H](CO)[C@@H](c3ccc(C#CCC4CCCC4)cc3)[C@H]2C1 returned ERp5 inh -1.4.
`CC(=O)N(C)C[C@H]1Oc2cc(C#CC(C)(C)O)ccc2S(=O)(=O)N([C@@H](C)CO)C[C@@H]1C` gave PglD inh -7.0, ARNT TACC3 PPI -5.9 and ERp5 inh -2.9.
`NC(=O)c1ccsc1NC(=O)COC(=O)Cc1cccc2ccccc12` gave PDI turbidity -2.8, PglD inh 1.0, ALR H2O2 inh 96.8*, ARNT TACC3 PPI -8.7 and NRP1-CendR mod -5.9.
CC(=O)NCCc1c(C)n(Cc2ccccc2)c2ccccc12 was read as PDI turbidity 12.1, PglD inh 2.2, ALR H2O2 inh 98.8*, ARNT TACC3 PPI -7.3, ERp5 inh 1.5 and NRP1-CendR mod -17.7.
Cc1sc(N)c(C(=O)c2ccccc2Cl)c1C was read as PDI turbidity -4.4, PglD inh 4.4, ALR H2O2 inh 99.4*, ARNT TACC3 PPI 9.0, ERp5 inh 4.1 and NRP1-CendR mod 6.5.
Cc1ccc(NCc2n[nH]c(=S)n2-c2ccccc2)cc1 was read as PDI turbidity 15.8, ALR H2O2 inh 98.1*, ERp5 inh 2.8 and NRP1-CendR mod 6.8.
`S=c1[nH]nc2n1CCCN2` gave PDI turbidity 18.6, ALR H2O2 inh 95.3*, ARNT TACC3 PPI -1.1, ERp5 inh 8.0 and NRP1-CendR mod 3.8.
For O=C(N/N=C/c1ccncc1)c1ccncc1 the results were PDI turbidity 4.1, PglD inh 1.1, ARNT TACC3 PPI -15.1, ERp5 inh -6.9 and NRP1-CendR mod 3.7.
`CC(=O)Nc1ccc(S(=O)(=O)N2CCN=C2SCc2ccc(C)cc2)cc1` gave PDI turbidity 1.4, PglD inh 0.0, ALR H2O2 inh -11.5, ARNT TACC3 PPI 6.2, ERp5 inh 11.2 and NRP1-CendR mod 17.2.
CC12CN3CC(C)(CN(C1)C3c1ccc(Cl)cc1Cl)C2O (stereo unspecified) was read as PDI turbidity 0.0, PglD inh -15.7, ALR H2O2 inh 2.1, ARNT TACC3 PPI -4.9 and NRP1-CendR mod -14.9.
CC(=O)N(C)C[C@@H]1Oc2cc(C#Cc3ccncc3)ccc2S(=O)(=O)N([C@@H](C)CO)C[C@@H]1C was read as PglD inh 1.0, ARNT TACC3 PPI 1.3 and ERp5 inh 2.4.
`CCOC(=O)N1CCC(NC(=O)CS(=O)Cc2nc(-c3ccc(C)cc3)oc2C)CC1` (stereo unspecified) gave PDI turbidity -2.3, PglD inh -1.3, ALR H2O2 inh 99.2*, ARNT TACC3 PPI 4.5, ERp5 inh -8.5 and NRP1-CendR mod -3.3.
`Cc1cc(=O)[nH]c(NN=Cc2c(Cl)cccc2Cl)n1` gave PDI turbidity 16.7, PglD inh 2.1, ARNT TACC3 PPI -9.3, ERp5 inh -0.9 and NRP1-CendR mod 1.4.
Screening c1ccc(Oc2nc(N3CCOCC3)nc(N3CCOCC3)n2)cc1 returned PDI turbidity -1.8, PglD inh 0.8, ALR H2O2 inh 88.2*, ARNT TACC3 PPI -2.0 and NRP1-CendR mod 2.4.
Screening Clc1cccc(N/N=C/c2ccncc2)c1 returned PDI turbidity 1.1, PglD inh -0.9, ALR H2O2 inh 94.8*, ARNT TACC3 PPI 2.2 and NRP1-CendR mod -3.4.
For C[C@H](CO)N1C[C@H](C)[C@@H](CN(C)C(=O)Nc2cccc3ccccc23)OCCCC[C@H](C)Oc2ccc(NS(=O)(=O)c3cccs3)cc2C1=O the results were PglD inh -0.9, ARNT TACC3 PPI -7.1 and ERp5 inh -5.8.
For COc1cc(C(=O)OCC(=O)Nc2cc(C)on2)c([N+](=O)[O-])cc1OC the results were PDI turbidity 1.0, PglD inh -2.0, ALR H2O2 inh -2.4, ARNT TACC3 PPI -2.4, ERp5 inh -1.7 and NRP1-CendR mod 10.1.
For O=C(N/N=C/c1c(O)n(-c2ccc(Cl)cn2)c(=O)c2ccccc12)c1ccncc1 the results were PDI turbidity -9.0, PglD inh -10.0, ALR H2O2 inh 80.5*, ARNT TACC3 PPI 41.6* and NRP1-CendR mod -191.5.
For CN(C)c1ccc(NC(=O)CCn2c(=S)oc3ccccc32)cc1 the results were PDI turbidity -3.3, ALR H2O2 inh 98.3*, ARNT TACC3 PPI -0.7, ERp5 inh 1.8 and NRP1-CendR mod 6.8.
